For twelve sequences, binding signal results are on record in paper PMC11006913.

What all share (assay): PBM; 200 nM protein, PBS
What all share (conditions): dsDNA, one strand shown

The target in one assay is T1, VENTX (Homo sapiens, UniProt O95231 78-163).
T1 sequence: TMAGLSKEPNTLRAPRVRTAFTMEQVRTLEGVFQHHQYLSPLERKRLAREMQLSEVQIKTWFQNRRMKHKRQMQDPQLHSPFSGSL

The target in assay [1] is HOXA7 (Homo sapiens, UniProt P31268 116-202).
Assay [2] deals with HOXB6 (Homo sapiens, UniProt P17509 132-218, K202E).
Chain of HOXB6 (Homo sapiens, UniProt P17509 132-218, K202E) (P17509 132-218 K202E): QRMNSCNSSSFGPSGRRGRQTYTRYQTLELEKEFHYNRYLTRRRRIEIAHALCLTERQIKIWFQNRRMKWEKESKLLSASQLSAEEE
The target of assay [3] is HOXC10 (Homo sapiens, UniProt Q9NYD6 254-340, K271E).
Chain of HOXC10 (Homo sapiens, UniProt Q9NYD6 254-340, K271E) (Q9NYD6 254-340 K271E): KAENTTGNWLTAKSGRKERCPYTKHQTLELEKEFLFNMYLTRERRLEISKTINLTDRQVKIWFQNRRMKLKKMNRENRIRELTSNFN
The target of assay [4] is HOXA7 (Homo sapiens, UniProt P31268 116-202, W177C).
Chain of HOXA7 (Homo sapiens, UniProt P31268 116-202, W177C) (P31268 116-202 W177C): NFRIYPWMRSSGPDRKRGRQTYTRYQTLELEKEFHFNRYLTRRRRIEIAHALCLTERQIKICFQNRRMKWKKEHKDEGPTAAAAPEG
Assay [5] concerns the target HOXB6 (Homo sapiens, UniProt P17509 132-218).
Assay [6] deals with HOXB9 (Homo sapiens, UniProt P17482 171-250, T197M).
Chain of HOXB9 (Homo sapiens, UniProt P17482 171-250, T197M) (P17482 171-250 T197M): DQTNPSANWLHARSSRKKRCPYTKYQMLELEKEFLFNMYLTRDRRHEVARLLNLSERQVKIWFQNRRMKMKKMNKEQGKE
The target in another assay is T2, PAX4 (Homo sapiens, UniProt O43316 9-242, R200K).
T2 sequence: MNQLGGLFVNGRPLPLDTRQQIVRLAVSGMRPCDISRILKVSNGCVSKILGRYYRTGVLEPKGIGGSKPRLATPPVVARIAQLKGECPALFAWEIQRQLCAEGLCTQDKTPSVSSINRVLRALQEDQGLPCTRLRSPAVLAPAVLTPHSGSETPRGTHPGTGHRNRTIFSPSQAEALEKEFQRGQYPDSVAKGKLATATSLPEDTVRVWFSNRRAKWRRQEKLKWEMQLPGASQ

In assay [7] the target is HOXB9 (Homo sapiens, UniProt P17482 171-250).
Chain of HOXB9 (Homo sapiens, UniProt P17482 171-250) (P17482 171-250): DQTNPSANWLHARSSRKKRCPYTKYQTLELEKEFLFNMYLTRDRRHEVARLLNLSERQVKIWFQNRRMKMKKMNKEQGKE
The target in assay [8] is HOXB9 (Homo sapiens, UniProt P17482 171-250, R186Q).
Chain of HOXB9 (Homo sapiens, UniProt P17482 171-250, R186Q) (P17482 171-250 R186Q): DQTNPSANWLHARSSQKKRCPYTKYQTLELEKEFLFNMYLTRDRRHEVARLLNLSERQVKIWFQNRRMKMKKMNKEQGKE
The target in assay [9] is HOXC9 (Homo sapiens, UniProt P31274 178-260, K195R).
Chain of HOXC9 (Homo sapiens, UniProt P31274 178-260, K195R) (P31274 178-260 K195R): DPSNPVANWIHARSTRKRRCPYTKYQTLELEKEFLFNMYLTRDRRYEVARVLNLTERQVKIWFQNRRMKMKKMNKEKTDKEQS
Assay [10] deals with HOXC10 (Homo sapiens, UniProt Q9NYD6 254-340).
Chain of HOXC10 (Homo sapiens, UniProt Q9NYD6 254-340) (Q9NYD6 254-340): as the sequence (Q9NYD6 254-340 K271E) above, with E18K counted along it
Assay [11] has as its target HOXC9 (Homo sapiens, UniProt P31274 178-260).
Assay [12] has as its target HOXC9 (Homo sapiens, UniProt P31274 178-260, R193K).
For assay [13], the target named is HOXC9 (Homo sapiens, UniProt P31274 178-260, R222W).
Chain of HOXC9 (Homo sapiens, UniProt P31274 178-260, R222W) (P31274 178-260 R222W): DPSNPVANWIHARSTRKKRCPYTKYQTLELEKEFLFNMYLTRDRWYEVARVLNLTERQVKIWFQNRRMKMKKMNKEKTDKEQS
Assay [14] has as its target HOXD13 (Homo sapiens, UniProt P35453 263-343, T313R).
The target of assay [15] is HOXD13 (Homo sapiens, UniProt P35453 263-343).
Chain of HOXD13 (Homo sapiens, UniProt P35453 263-343) (P35453 263-343): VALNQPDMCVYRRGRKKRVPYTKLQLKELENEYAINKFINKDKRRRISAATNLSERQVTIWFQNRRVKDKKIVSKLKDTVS
Assay [16] deals with HOXD13 (Homo sapiens, UniProt P35453 263-343, T313A).
Chain of HOXD13 (Homo sapiens, UniProt P35453 263-343, T313A) (P35453 263-343 T313A): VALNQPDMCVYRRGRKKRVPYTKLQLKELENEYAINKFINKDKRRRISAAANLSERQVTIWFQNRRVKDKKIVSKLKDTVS

Chain of HOXC9 (Homo sapiens, UniProt P31274 178-260) (P31274 178-260): as the sequence (P31274 178-260 R222W) above, with W45R counted along it
Chain of HOXB6 (Homo sapiens, UniProt P17509 132-218) (P17509 132-218): as the sequence (P17509 132-218 K202E) above, with E71K counted along it
Chain of HOXC9 (Homo sapiens, UniProt P31274 178-260, R193K) (P31274 178-260 R193K): as the sequence (P31274 178-260 R222W) above, with R16K, W45R counted along it
Chain of HOXA7 (Homo sapiens, UniProt P31268 116-202) (P31268 116-202): as the sequence (P31268 116-202 W177C) above, with C62W counted along it
Chain of HOXD13 (Homo sapiens, UniProt P35453 263-343, T313R) (P35453 263-343 T313R): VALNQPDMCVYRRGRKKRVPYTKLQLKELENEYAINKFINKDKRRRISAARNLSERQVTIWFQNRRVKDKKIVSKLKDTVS

In the case of ACTAATGA, in the assay with VENTX, the binding signal is 12.7 upbm affinity estimate (log intensity, higher = more binding, comparable within an allelic series).
CCTCATTA: the binding signal with VENTX is 12.5 upbm affinity estimate (log intensity, higher = more binding, comparable within an allelic series).
As to ACTAATGG, the binding signal with VENTX is 12.8 upbm affinity estimate (log intensity, higher = more binding, comparable within an allelic series).
As for GTTAATGA, the binding signal with VENTX is 12.6 upbm affinity estimate (log intensity, higher = more binding, comparable within an allelic series); with HOXA7 [1], 11.3 upbm affinity estimate (log intensity, higher = more binding, comparable within an allelic series); with HOXB6 [2], 9.94 upbm affinity estimate (log intensity, higher = more binding, comparable within an allelic series); in the assay with HOXC10 [3] it was 11.9 upbm affinity estimate (log intensity, higher = more binding, comparable within an allelic series); with HOXA7 [4], 8.79 upbm affinity estimate (log intensity, higher = more binding, comparable within an allelic series); with HOXB6 [5], 11.8 upbm affinity estimate (log intensity, higher = more binding, comparable within an allelic series).
For GACCAGGC, the binding signal in the assay with HOXB9 [6] was 8.29 upbm affinity estimate (log intensity, higher = more binding, comparable within an allelic series); with VENTX it was 8.13 upbm affinity estimate (log intensity, higher = more binding, comparable within an allelic series); with HOXA7 [1], 8.38 upbm affinity estimate (log intensity, higher = more binding, comparable within an allelic series); in the assay with PAX4, 9.22 upbm affinity estimate (log intensity, higher = more binding, comparable within an allelic series); with HOXB9 [7], 8.23 upbm affinity estimate (log intensity, higher = more binding, comparable within an allelic series); in the assay with HOXB9 [8], 8.26 upbm affinity estimate (log intensity, higher = more binding, comparable within an allelic series). In the assay with HOXA7 [4], the binding signal is 8.39 upbm affinity estimate (log intensity, higher = more binding, comparable within an allelic series).
In the case of ACATTAAT, the binding signal with HOXB9 [6] is 10.1 upbm affinity estimate (log intensity, higher = more binding, comparable within an allelic series); with HOXC9 [9], 12.7 upbm affinity estimate (log intensity, higher = more binding, comparable within an allelic series); in the assay with HOXA7 [1], 11.6 upbm affinity estimate (log intensity, higher = more binding, comparable within an allelic series); with HOXC10 [10], 12.2 upbm affinity estimate (log intensity, higher = more binding, comparable within an allelic series); with HOXB6 [2], 10.1 upbm affinity estimate (log intensity, higher = more binding, comparable within an allelic series); with HOXB9 [7], 11.9 upbm affinity estimate (log intensity, higher = more binding, comparable within an allelic series). The binding signal was 12.7 upbm affinity estimate (log intensity, higher = more binding, comparable within an allelic series) in the assay with HOXC9 [11]; 12.7 upbm affinity estimate (log intensity, higher = more binding, comparable within an allelic series) with HOXC9 [12]; 12 upbm affinity estimate (log intensity, higher = more binding, comparable within an allelic series) with HOXC10 [3]; 11.7 upbm affinity estimate (log intensity, higher = more binding, comparable within an allelic series) with HOXB9 [8]; 11 upbm affinity estimate (log intensity, higher = more binding, comparable within an allelic series) in the assay with HOXC9 [13]; 8.92 upbm affinity estimate (log intensity, higher = more binding, comparable within an allelic series) with HOXA7 [4]. Besides, the binding signal with HOXB6 [5] is 12 upbm affinity estimate (log intensity, higher = more binding, comparable within an allelic series).
With TCATTAAA, the binding signal with HOXB9 [6] was 10.2 upbm affinity estimate (log intensity, higher = more binding, comparable within an allelic series); with HOXC9 [9], 13 upbm affinity estimate (log intensity, higher = more binding, comparable within an allelic series); with HOXA7 [1], 11.6 upbm affinity estimate (log intensity, higher = more binding, comparable within an allelic series); with HOXC10 [10], 12.6 upbm affinity estimate (log intensity, higher = more binding, comparable within an allelic series); in the assay with HOXB6 [2], 10.1 upbm affinity estimate (log intensity, higher = more binding, comparable within an allelic series); in the assay with HOXB9 [7] it was 12.2 upbm affinity estimate (log intensity, higher = more binding, comparable within an allelic series). Further, the binding signal with HOXC9 [11] was 12.9 upbm affinity estimate (log intensity, higher = more binding, comparable within an allelic series); with HOXD13 [14] it was 10.8 upbm affinity estimate (log intensity, higher = more binding, comparable within an allelic series); with HOXC9 [12], 12.9 upbm affinity estimate (log intensity, higher = more binding, comparable within an allelic series); with HOXD13 [15] it was 11.9 upbm affinity estimate (log intensity, higher = more binding, comparable within an allelic series); in the assay with HOXC10 [3], 12.4 upbm affinity estimate (log intensity, higher = more binding, comparable within an allelic series); in the assay with HOXD13 [16] it was 11.7 upbm affinity estimate (log intensity, higher = more binding, comparable within an allelic series). Also, the binding signal is 12 upbm affinity estimate (log intensity, higher = more binding, comparable within an allelic series) with HOXB9 [8]; 11.2 upbm affinity estimate (log intensity, higher = more binding, comparable within an allelic series) with HOXC9 [13]; 9 upbm affinity estimate (log intensity, higher = more binding, comparable within an allelic series) with HOXA7 [4]; 11.9 upbm affinity estimate (log intensity, higher = more binding, comparable within an allelic series) with HOXB6 [5].
TCCATTAA: the binding signal in the assay with HOXB9 [6] was 9.97 upbm affinity estimate (log intensity, higher = more binding, comparable within an allelic series); with HOXA7 [1], 11.2 upbm affinity estimate (log intensity, higher = more binding, comparable within an allelic series); with HOXB6 [2], 9.96 upbm affinity estimate (log intensity, higher = more binding, comparable within an allelic series); with HOXB9 [8] it was 11.5 upbm affinity estimate (log intensity, higher = more binding, comparable within an allelic series); with HOXA7 [4] it was 8.72 upbm affinity estimate (log intensity, higher = more binding, comparable within an allelic series); with HOXB6 [5], 11.7 upbm affinity estimate (log intensity, higher = more binding, comparable within an allelic series).
GGTCATTA: the binding signal was 10 upbm affinity estimate (log intensity, higher = more binding, comparable within an allelic series) with HOXB9 [6]; 12.4 upbm affinity estimate (log intensity, higher = more binding, comparable within an allelic series) with VENTX; 11.8 upbm affinity estimate (log intensity, higher = more binding, comparable within an allelic series) with HOXA7 [1]; 9.99 upbm affinity estimate (log intensity, higher = more binding, comparable within an allelic series) in the assay with HOXB6 [2]; 12 upbm affinity estimate (log intensity, higher = more binding, comparable within an allelic series) in the assay with HOXC10 [3]; 8.85 upbm affinity estimate (log intensity, higher = more binding, comparable within an allelic series) in the assay with HOXA7 [4]. Also, in the assay with HOXB6 [5], the binding signal is 12.1 upbm affinity estimate (log intensity, higher = more binding, comparable within an allelic series).
Turning to CCGGACCA, the binding signal was 9.48 upbm affinity estimate (log intensity, higher = more binding, comparable within an allelic series) with HOXC9 [9]; 9.06 upbm affinity estimate (log intensity, higher = more binding, comparable within an allelic series) with HOXB6 [2]; 9.57 upbm affinity estimate (log intensity, higher = more binding, comparable within an allelic series) with HOXC9 [11]; 9.51 upbm affinity estimate (log intensity, higher = more binding, comparable within an allelic series) with HOXC9 [12]; 9.77 upbm affinity estimate (log intensity, higher = more binding, comparable within an allelic series) with HOXC9 [13]; 8.79 upbm affinity estimate (log intensity, higher = more binding, comparable within an allelic series) with HOXB6 [5].
Take CGCCGAAG: the binding signal with HOXC9 [9] was 9.52 upbm affinity estimate (log intensity, higher = more binding, comparable within an allelic series); with HOXB6 [2], 9.07 upbm affinity estimate (log intensity, higher = more binding, comparable within an allelic series); in the assay with HOXC9 [11], 9.6 upbm affinity estimate (log intensity, higher = more binding, comparable within an allelic series); in the assay with HOXC9 [12], 9.42 upbm affinity estimate (log intensity, higher = more binding, comparable within an allelic series); with HOXC9 [13], 9.77 upbm affinity estimate (log intensity, higher = more binding, comparable within an allelic series); with HOXB6 [5], 9.15 upbm affinity estimate (log intensity, higher = more binding, comparable within an allelic series).
Turning to CGAGGCAC, the binding signal was 9.69 upbm affinity estimate (log intensity, higher = more binding, comparable within an allelic series) in the assay with HOXC9 [9]; 9.79 upbm affinity estimate (log intensity, higher = more binding, comparable within an allelic series) with HOXC9 [11]; 9.57 upbm affinity estimate (log intensity, higher = more binding, comparable within an allelic series) in the assay with HOXD13 [14]; 9.72 upbm affinity estimate (log intensity, higher = more binding, comparable within an allelic series) in the assay with HOXC9 [12]; 9.71 upbm affinity estimate (log intensity, higher = more binding, comparable within an allelic series) with HOXD13 [15]; 9.78 upbm affinity estimate (log intensity, higher = more binding, comparable within an allelic series) in the assay with HOXD13 [16]. The binding signal with HOXC9 [13] was 9.7 upbm affinity estimate (log intensity, higher = more binding, comparable within an allelic series).
